Screening data deposited in PubChem BioAssay by several laboratories.
ERa SRC1 inh: blocks coactivator binding to human estrogen receptor alpha | inhibition, % at 25.6 µM | TR-FRET ER-alpha LBD / SRC-1 peptide, estradiol-bound | 86,000 compounds, 1.7% hits | AID 629 | P03372; in the data active means inhibition above about 50%;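 further: 0% = receptor plus peptide control and 100% = peptide only without receptor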
ERa SRC1 pot: ER-alpha (human) coactivator binding potentiation | 86,000 compounds, 1.3% hits | P03372 | TR-FRET ERalpha-LBD/SRC-Cy5 coactivator binding, 2 h; 100 = basal binding, no effect | AID 639 | coactivator binding (% of control), % at 25.6 µM; in the data active means activity above about 200%;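 further: binding measured in presence of low estradiol as agonist stimulus; 0% = peptide alone without receptor and 100% = receptor with peptide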
ERb coact inh: blocks coactivator binding to human estrogen receptor beta | Q92731 | TR-FRET ER-beta LBD / SRC1-Cy5 peptide binding; receptor agonist-loaded with 1 µM estradiol | inhibition, % at 25.6 µM | 86,000 compounds, 1.3% hits | AID 633;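 active means compounds whose percent inhibition of the receptor-coactivator binding signal exceeds about 50% in the single-dose screen, limit read from the data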;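 further: 0% = receptor plus peptide wells without compound and 100% = peptide-only wells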
Smad3 inh: blocks human Smad3 binding to FoxH1 peptide | inhibition, % at 25 µM | TR-FRET Smad3/Dy647-FoxH1 peptide binding, europium anti-His | P84022 | 88,000 compounds, 0.29% hits | AID 630;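 active means compounds that reduce the energy-transfer binding signal between the protein and its labelled peptide by more than half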;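 further: 0% = Smad3 plus labelled peptide maximal FRET and 100% = peptide-only background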
Target sequence (P84022 whole entry, looked up): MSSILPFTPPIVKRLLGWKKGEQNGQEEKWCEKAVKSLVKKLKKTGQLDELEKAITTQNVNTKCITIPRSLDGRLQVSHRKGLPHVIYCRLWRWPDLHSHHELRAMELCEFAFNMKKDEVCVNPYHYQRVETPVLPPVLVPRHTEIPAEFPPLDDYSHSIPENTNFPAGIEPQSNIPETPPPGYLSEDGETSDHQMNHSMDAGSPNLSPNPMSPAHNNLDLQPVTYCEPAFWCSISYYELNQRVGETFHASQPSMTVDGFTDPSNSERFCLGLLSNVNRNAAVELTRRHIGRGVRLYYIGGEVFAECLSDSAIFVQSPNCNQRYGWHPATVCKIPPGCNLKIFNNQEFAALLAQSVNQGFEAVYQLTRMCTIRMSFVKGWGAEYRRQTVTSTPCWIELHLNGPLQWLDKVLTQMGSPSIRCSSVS
Calb biofilm kill: kills Candida albicans biofilms; C. albicans biofilm + clotrimazole, Alamar Blue; inhibition, % at 6 µM; 85,000 compounds, 0.14% hits;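 active means inhibition above 20%; inactive means inhibition below 20%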;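 further: preformed 24 hr biofilms exposed to compound for 48 hr; 0% = biofilm without compound and 100% = blank killed by clotrimazole plus chlorhexidine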
* = called active by the depositor; . = no result given; [ ] = dose if it differs, or a comment. Hits are enriched below; roughly 3.6% of the tested compounds scored in any of these assays.

SMILES	ERa SRC1 inh	ERa SRC1 pot	ERb coact inh	Smad3 inh	Calb biofilm kill
Cc1csc2nc(CCNS(=O)(=O)c3ccc4c(c3)OCCO4)cn12	54*	58	24	0	-2
O=C1Oc2ccccc2C(=O)/C1=C/N1C(=O)N/C(=C\c2ccccc2O)C1=O	.	.	.	1	.
COc1ccccc1NC(=O)CSc1nnc(COc2ccc(Cl)cc2)n1Cc1ccco1	-2	100	-3	5	-4
CCC(=O)Nc1c(C#N)c2nc3ccccc3nc2n1C1CCCCC1	65*[fluorescence artefact?]	101	34	13	7
COc1ccc(NC(=O)C2CCN(Cc3cnn(-c4ccccc4)c3-n3cccc3)CC2)cc1OC	-6	108	7	1	11
CN1CCN(CC(=O)Nc2cccc3ccccc23)CC1	.	.	.	-6	.
CCOC(=O)Cc1csc(NC(=O)c2c(O)c3ccccc3n(C)c2=O)n1	2	105	13	12	10
NC(=O)[C@@H]1CCCNC1	.	.	.	-3	.
CC1CCN(CCCNC(=O)Cc2c(C(=O)O)n(C)c3ccccc23)CC1	-3	116	-1	-10	0
Cc1cccn2c(=O)c3cc(C(=O)Nc4ccc(N(C)C)cc4)n(C)c3nc12	96*[fluorescence artefact?]	22	62*[fluorescence artefact?]	63*[fluorescence artefact?]	14
COc1ccc(-c2cc(C(F)(F)F)n3nc(C(=O)NCc4ccco4)cc3n2)cc1OC	6	140	19	-3	2
O=C(CCSCCc1ccccn1)Nc1ccc(Cl)cn1	2	109	-8	54*[fluorescence artefact?]	5
CCn1c(CSc2nc3ccccc3s2)nc2ccccc21	-2	90	1	4	11
O=C(CCCCCn1c(=S)[nH]c2ccc(Br)cc2c1=O)NCC1CCCO1 (centres undefined)	52*[fluorescence artefact?]	116	30	14	-1
O=C(Nc1ccc(-c2nc3ccccc3o2)cc1)c1ccc2c(c1)OCO2	57*[fluorescence artefact?]	185	44	12	7
Cc1nc2cc(-c3ccccc3)nn2c(C)c1CCC(=O)NCc1ccco1	80*[fluorescence artefact?]	98	10	1	5
N#CC(C#N)=CNCCN1CCN(C=C(C#N)C#N)CC1	.	.	.	3	.
Cc1nnc(N2C(=O)c3oc4ccccc4c(=O)c3C2c2ccco2)s1 (centres undefined)	50	58	62*[fluorescence artefact?]	0	6
c1ccc(-c2ncnc3cc4n(c23)CCC4)cc1	-2	129	-2	5	4
COc1cccc(NC(=O)[C@@H]2CCCN2C(=O)C2CCN(S(=O)(=O)c3ccc(C)cc3)CC2)c1	-8	105	-8	5	11
CCOc1cccc(C(=O)Nc2cccc(-c3nnc(-c4ccccc4)o3)c2)c1	45	108	31	-3	1
CCOC(=O)Cc1nn(C)c(=O)c2ccccc12	2	97	63*	-5	-2
O=S(=O)(c1cccc(-c2cn3cccnc3n2)c1)N1CCOCC1	-14	88	-6	-13	9
COc1ccc(S(=O)(=O)NCc2cn3c(C)csc3n2)cc1F	-7	115	-3	-3	21*
COc1cc(OC)cc(-c2nc(-c3ccccc3OC)no2)c1	-2	488*[fluorescence artefact?]	-5	4	5
SMILES	ERa SRC1 inh	ERa SRC1 pot	ERb coact inh	Smad3 inh	Calb biofilm kill
O=C(Nc1ccccc1-c1nc2ccccc2o1)c1ccc2c(c1)OCCO2	50	217*[fluorescence artefact?]	28	-2	-1
Cc1ccc(-c2csc(NC(=O)CSc3ncn(-c4ccccc4)n3)n2)cc1	9	106	5	-2	4
CN1C[C@H](c2ccccc2)C(O)([C@]2(c3ccccc3)CN(C)C[C@H](c3ccccc3)C2=O)[C@H](c2ccccc2)C1 (some centres undefined)	.	.	.	6	.
CC(=O)c1ccc(Nc2ncnc3c2oc2ccccc23)cc1	45	346*[fluorescence artefact?]	46	46	-3
O=C(COC(=O)c1cncc(Br)c1)NCc1ccco1	60*[fluorescence artefact?]	110	50*[fluorescence artefact?]	8	8
O=C/C(=C\Nc1ccccn1)c1nc2cc(Cl)ccc2o1	66*[fluorescence artefact?]	102	28	3	4
O=c1ccc2cc3c([nH]c4ccc(Br)cc43)oc-2c1O	72*[fluorescence artefact?]	19	74*[fluorescence artefact?]	-7	-2
N#CC(C(=O)NCCc1ccccc1)c1nc2ccccc2nc1N1CCOCC1 (centres undefined)	75*[fluorescence artefact?]	168	31	6	4
CCCCn1c(SCC(=O)NC(=O)NCc2ccco2)nc2cc(S(N)(=O)=O)ccc21	58*[fluorescence artefact?]	80	43	-7	9
